Screening data as filed in PubChem BioAssay.
TSHR antag: Antagonists of the Thyroid Stimulating Hormone Receptor: HTS campaign; TSHR-expressing cells, TSH-stimulated cAMP HTRF, 2 h; stronger effect = lower value; activity change, negative = inhibition, % at 11.5 µM; hit rate 0.2% among 330,000;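 active = activity change below a set negative limit, meaning inhibition stronger than a set level, cut at about -70% in these data; inconclusive = activity change between two set negative limits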
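Freshly harvested TSHR cells receive pin-tooled compound, then EC80 TSH at 4nM final. After 2 hours at 37 deg C, antibody in lysis buffer and cAMP-d2 are added; 30 minutes at ambient temperature precede the HTRF read.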
RORgamma inh: qHTS for inhibitors of ROR gamma transcriptional activity | Nuclear receptor ROR-gamma (Mus musculus), P51450 | Drosophila S2 Gal4-RORgamma UAS-luciferase reporter, 20 h | hit rate 5.4% among 310,000 | AID 2551, 2010 | Potency, µM (top dose mostly 53.6 µM), for the others: at the top dose activity change, negative = inhibition, usual class: inhibitors; also: potency is read from the fitted curve at half-maximal effect; nearly all actives have a fitted effect of over 60% in size
Target sequence (P51450 whole entry, looked up, the tested form may be a part): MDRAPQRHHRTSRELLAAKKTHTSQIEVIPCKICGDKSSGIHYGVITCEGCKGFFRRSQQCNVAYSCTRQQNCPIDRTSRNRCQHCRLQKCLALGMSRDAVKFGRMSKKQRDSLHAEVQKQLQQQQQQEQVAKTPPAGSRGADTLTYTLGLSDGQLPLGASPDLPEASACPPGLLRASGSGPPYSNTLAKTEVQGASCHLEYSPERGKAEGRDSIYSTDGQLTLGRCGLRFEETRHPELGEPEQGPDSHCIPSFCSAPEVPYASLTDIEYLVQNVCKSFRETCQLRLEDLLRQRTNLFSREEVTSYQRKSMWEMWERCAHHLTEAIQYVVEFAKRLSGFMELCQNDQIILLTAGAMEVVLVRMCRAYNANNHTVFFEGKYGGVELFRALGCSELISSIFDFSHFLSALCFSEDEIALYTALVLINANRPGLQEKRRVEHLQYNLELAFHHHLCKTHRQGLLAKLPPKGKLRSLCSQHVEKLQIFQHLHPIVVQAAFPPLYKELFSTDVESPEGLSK
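Stably transfected Drosophila Schneider cells are the test system, with ROR gamma fused to Gal4 and luciferase under UAS control; luminescence is read after 20 hr of 700 uM copper sulfate induction at ambient temperature.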
VP16 counter: VP16 counterscreen qHTS for inhibitors of ROR gamma transcriptional activity; Drosophila S2 Gal4-VP16 UAS-luciferase, luminescence, 20 h; Potency, µM (doses to about 53.6 µM), without a hit: top-dose activity, negative = inhibition, usual class: inhibitors; hit rate 3.5% among 310,000; AID 2546, 2010;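 also: Gal4-VP16 expression switched on by copper sulfate through the metallothionein promoter; potency is read from the fitted curve at half-maximal effect; nearly all actives have a fitted effect of over 50% in size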
ELG1 repair inh: qHTS screen for small molecules that inhibit ELG1-dependent DNA repair in human embryonic kidney (HEK293T) cells expressing luciferase-tagged ELG1. HEK293T ELG1-luciferase reporter, luminescence, 16 h; DNA damage induced by 5-fluorouridine. Potency, µM (titrated, usually from 46.1 µM), without a hit: top-dose activity change, negative = inhibition, hits mostly inhibitors. hit rate 2.3% among 330,000. AID 504467, 2011; also: potency is read from the fitted curve at half-maximal effect; nearly all actives have a fitted effect of over 55% in size
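Reporter activity after DNA damage by 5-fluorouridine is monitored. Compound-treated cells incubate 16 hr at 37 °C, then ONE-Glo is added for 30 min before luminescence reading.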
Coupling enz: qHTS Assay for Inhibitors of Fructose-1,6-bisphosphate Aldolase from Giardia Lamblia: Coupling assay counterscreen; coupling enzyme system counterscreen, AmpLite Red fluorescence; activity change, negative = inhibition, % at 58.2 µM, hits read low; hit rate 0.67% among 290,000; AID 2472, 2010; in the data active = activity change below about -30%
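Counterscreen of the coupled detection system alone, without aldolase: glyceraldehyde-3-phosphate coupling enzymes plus AmpLite Red readout. Compounds at 57.5 uM final, 10 min RT preincubation, 20 min RT reaction, fluorescence 525/598 nm.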
* marks the source's active call; other numbers are inactive results; ? = inconclusive; / = not tested or not shown; [ ] = another dose, or the depositor's remark. Shown are actives, neighbours in structure and some others; about 8% of the full set was active somewhere. Unless noted, calls follow the shape of the dose curve; as a rule, active = well fitted curve in the direction sought with a large enough effect; inconclusive = small, poorly fitted or top-dose-only effect, or another doubt; inactive = no such curve, though single readings can be large; an effect the other way counts as inactive or inconclusive. % is scaled to controls: 0 for no effect and ±100 for the full control effect.

SMILES | TSHR antag | RORgamma inh | VP16 counter | ELG1 repair inh | Coupling enz
COC(=O)c1ccc2c(c1)N(C)S(=O)(=O)c1cnc(SCC(=O)C(C)(C)C)nc1-2 | 16.7 | 1.9% | -4.3% | 16.4µM* | 3.2
COc1ccc(CCNC(=O)c2cc(C3CC3)nc3c2cnn3C(C)C)cc1 | 13.6 | / | / | ? | /
COC(=O)c1ccc2c(=O)n(-c3ccccc3)c(=S)[nH]c2c1 | -12.1 | 1.78µM* | ? | ? | 1.3
Cc1nc2ccc(NC(=O)c3ccc(S(=O)(=O)N4CCOCC4)cc3)cc2s1 | -15.1 | -17.3% | -5.3% | 9.2µM* | 0.8
CC1=CC(=O)C=C(C)C1=NOC(=O)/C=C\c1ccccc1 | -0.3 | ? | ? | 6.8% | -16.2
CCOC(=O)c1cc2c(nc1NC(=S)Nc1ccccc1)CC(C)(C)OC2 | -20.6 | 2.82µM* | ? | -3.2% | -1.9
CC(C)(C)OC(=O)CNC(=O)c1[nH]cnc1C(=O)NCCCCCNC(=O)OC(C)(C)C | -16.1 | ? | 0.2% | ? | -0.4
O=S(=O)(c1ccc(Oc2ccc(Br)cc2)cc1)N1CCOCC1 | -46.7 | ? | ? | -15.7% | 2.7
COc1ccc(/C=C(/NC(=O)c2ccc(C)cc2)C(=O)N2CCCC2)cc1OC | -0.6 | 1.3% | 3.0% | -0.6% | 0.3
COC(=O)[C@H](Cc1ccccc1)NC(=O)[C@@]1(C)C[C@@H]1[C@@H](NC(=O)OCc1ccccc1)c1ccccc1 | -82.2* | 10.9% | -6.3% | 12.4% | -2.7
S=C(NCc1ccccc1)NNc1nc2ccccc2[nH]1 | 2.7 | 4.47µM* | -9.4% | -14.8% | -8.9
Cc1nc(NC(=O)/C=C/c2ccccc2)sc1C(=O)Nc1ccccc1Cl | -6.5 | 15.8µM* | ? | 4.8% | -1.6
CC(C)(C)NC(=O)C[C@H]1C[C@H](C(=O)N2CCCCC2)[C@@]2(CCc3ccccc3)c3[nH]c4ccc(Cl)cc4c3CCN2C1=O | -9.1 | / | / | -8.2% | /
COc1ccc(-c2csc(N(CCCN3CCOCC3)C(=O)c3ccco3)n2)cc1 | -13.5 | 7.3% | -11.0% | 16.4µM* | 1.3
CNC(=O)Cn1nc(-c2ccc(C)c(S(=O)(=O)N(C)C)c2)c2ccccc2c1=O | 5.5 | -6.5% | -9.4% | -4.2% | 9.3
NC(=O)c1ccccc1-c1nc(-n2ccnc2)c2ccccc2n1 | / | 26.1% | -0.4% | / | 3.5
CC(NC(=O)c1ccc(F)cc1)c1nc2ccccc2n1Cc1ccccc1F (stereo unspecified) | -1.7 | 17.8µM* | -4.1% | -11.9% | 0.2
O=C(NC(=S)Nc1ccccc1[N+](=O)[O-])c1ccccc1 | -31.2 | ? | 2µM* | ? | -4.8
COCc1c(C(=O)OCC(=O)NCc2ccco2)oc2ccccc12 | / | / | / | 4.7% | /
CCOCCn1c(COc2ccc(C)cc2)nc2ccccc21 | 0.2 | ? | 5.2% | ? | -3.0
CSc1ccc(/C=N\Nc2nncn2N)cc1 | 12.6 | -38.0% | ? | ? | -1.5
O=C(NC(=S)Nc1cccc(Cl)c1N1CCCCC1)c1cccs1 | -6.6 | 0.708µM* | ? | -0.4% | -1.8
CCOc1ccccc1NC(=S)Nc1ncccc1C | -15.2 | 7.08µM* | 7.08µM* | ? | -0.5
NC(=O)c1cc([N+](=O)[O-])ccc1NCc1cnccn1 | 11.0 | / | / | 6.9% | /
COC(=O)c1cn[nH]c1NC(=S)Nc1ccccc1C | 6.4 | 5.62µM* | ? | ? | 1.8
SMILES | TSHR antag | RORgamma inh | VP16 counter | ELG1 repair inh | Coupling enz
CSc1cccc(NC(=S)NC(=O)c2cccnc2)c1 | -20.9 | 10µM* | 11.2µM* | 1.0% | -1.5
COC(=O)c1ccccc1NC1=C/C(=N\S(=O)(=O)c2ccc(C(=O)O)cc2)c2ccccc2C1=O | -35.6 | ? | ? | ? | -48.2*
NC(=O)c1ccc(NC(=O)CSc2nc3ccccc3c(=O)n2CCCN2CCOCC2)cc1 | -0.9 | / | / | ? | /
COc1ccccc1CN1CC[C@@]2(CCCN(C(=O)c3cnccn3)C2)C1 | / | -32.6% | 1.5% | / | 6.3
Cn1c(C(=O)N2CCN(C(=O)c3ccco3)CC2)cc2c(=O)n3ccccc3nc21 | 27.3 | 24.7% | 14.1µM* | ? | -6.2
O=C(COc1ccc2c3c(c(=O)oc2c1)CCC3)NCCCN1CCCC1=O | -7.1 | -19.4% | -2.2% | ? | /
COc1ccc(NC(=O)COC(=O)CO/N=C(\C)c2ccc3c(c2)OCO3)cc1S(N)(=O)=O | -3.5 | / | / | 41.4% | /
CC(=O)c1cccc(NC(=O)C(C)N(C)CC(=O)Nc2ccc(Cl)cc2)c1 (stereo unspecified) | -3.4 | 30.0% | 1.7% | ? | -0.3
Clc1nssc1=Nc1nncs1 | -23.0 | / | / | 5.8% | /
C=CCn1c(-c2cccs2)nc2ccccc21 | -9.5 | -14.1% | -1.7% | 26.4% | -2.4
CN1c2ccccc2N(C)C1(C)c1cccc2ccccc12 | 0.2 | 21.0% | ? | 3.0% | -29.6
Cc1ccc(/C=N/NC(=O)Cc2ccc(Cl)cc2)c(O)c1 | 2.4 | 0.224µM* | 0.562µM* | -25.5% | -1.1
Cc1ccc(C(=O)c2ccc([N+](=O)[O-])cc2)cc1 | 7.6 | -25.2% | -8.3% | 20.4% | 0.0
S=C1NC2=C(CCC/C2=C\c2ccccc2)C(c2ccccc2)N1 (stereo unspecified) | -0.3 | 3.55µM* | 8.91µM* | 8.1% | 1.9
O=C(CC(c1ccco1)S(=O)(=O)c1ccccc1)c1ccc(F)cc1 (stereo unspecified) | -2.6 | 2.51µM* | 11.2µM* | 19.6% | 1.1
Cc1ccccc1Nc1cc(C)c2c(O)cccc2n1 | -3.3 | ? | ? | 23.3% | -3.0
C=CCC[C@@H](Cc1ccc(F)cc1)C(=O)OC[C@@H](Cc1c[nH]c2ccccc12)NC(=O)[C@@H](CC=C)CC(=O)N(CCO)Cc1ccccc1 | 13.8 | / | / | ? | /
CCOC(=O)C1CCN(C(=O)Nc2ccc3c(c2)nc(C)n3C)CC1 | 4.1 | 0.4% | -8.5% | ? | -4.9
Cc1ccc2nc(-c3ccc(NC(=O)COC(=O)c4ccc(Br)o4)cc3)sc2c1 | 0.2 | 0.282µM* | 3.98µM* | ? | -1.1
CSc1ccccc1NC(=S)NCc1ccc(Cl)cc1 | 10.9 | 7.08µM* | 11.2µM* | ? | 3.5
C=CCSc1nccc(-c2nn(-c3ccc(C)cc3)ccc2=O)n1 | -6.1 | 11.9% | -20.1% | 7.31µM* | -0.2
COc1ccc(OCCn2c(NC(=O)c3ccco3)nc3ccccc32)cc1 | -4.7 | 2.24µM* | 2.82µM* | 12.6µM* | -13.3
Cc1cc(C(=O)Nc2c(F)cc(F)cc2Br)c(C)o1 | 4.1 | ? | 10µM* | 3.2% | 2.8
